HT1080 IDH1KD tx: kills HT-1080 cells with IDH1 knockdown; HT-1080 IDH1 knockdown viability, ATP luminescence, 48 h; hit rate 2% among 360,000; Potency, µM (titrated, usually from 46.1 µM), for the others: at the highest dose activity, negative = toxicity, actives largely listed as cytotoxic;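 note: potency is the fitted concentration of half-maximal effect; 0% = DMSO wells and -100% = cell-free medium wells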
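After a 2 h attachment period, IDH1KD HT-1080 cells took pin-transferred compound for 48 h at 37 °C; ATP-based luminescence after 10 min room-temperature reagent incubation reported viability.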
TDP1 cell noCPT: qHTS for Inhibitors of human tyrosyl-DNA phosphodiesterase 1 (TDP1): qHTS in cells in absence of CPT; AID 686978, 2013; DT40 Tdp1-/- hTDP1 cells, no CPT, ATP luminescence, 48 h; Potency, µM (highest dose often 46.2 µM), for inactives: at the highest dose activity change, negative = growth inhibition, hits mostly inhibitors; hit rate 15% among 420,000; note: potency is the fitted concentration of half-maximal effect; nearly all actives have a fitted effect of over 55% in size
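Compound effects on proliferation are scored in DT40 Tdp1-/-;hTDP1 cells in the absence of CPT. ATP levels (CellTiter-Glo luminescence) are recorded after a ≥48 hr, 37 °C incubation.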
HT1080NT lethal: kills 2HG-producing HT-1080-NT fibrosarcoma cells | HT-1080-NT fibrosarcoma viability, CellTiter-Glo ATP luminescence, 48 h | hit rate 1.6% among 360,000 | Potency, µM (doses to about 46.1 µM), without a hit: at the highest dose activity, negative = less viability, most hits filed as cytotoxic | AID 686970;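 note: NT is the 2HG producing partner of a matched IDH1 knockdown line; potency is the fitted concentration of half-maximal effect; 0% = DMSO-treated cells and -100% = media-only wells without cells; nearly all actives have a fitted effect of over 55% in size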
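Fibrosarcoma NT cells, 750 per well in 5% FBS RPMI, were exposed to compound for 48 hours. Viability: CellTiter-Glo luminescence.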
TDP1 cell CPT: DT40-hTDP1 cell growth loss with CPT; AID 686979; Potency, µM (top dose mostly 46.2 µM), for the others: at the highest dose activity change, negative = growth inhibition, actives largely listed as inhibitors; hit rate 12% among 420,000; chicken DT40 Tdp1-/-;hTDP1 cells + 20 nM CPT, ATP luminescence, 48 h; note: potency is the fitted concentration of half-maximal effect; nearly all actives have a fitted effect of over 55% in size
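Chicken DT40 Tdp1-/- cells stably complemented with human TDP1 were seeded at 400 cells/well in medium containing 20 nM camptothecin, exposed to pin-transferred compounds, and grown at 37 °C for at least 48 hr. Viability was read as ATP luminescence.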
IL1B secr inh: blocks inflammasome-driven IL-1 beta release | hit rate 4.7% among 360,000 | activity change, % at 57.5 µM | THP-1 LPS/ATP IL-1B secretion, AlphaLISA, 16 h; hits give low values | AID 743279; in the data active = activity change below about -50%; inconclusive = mostly about -30% to -49%
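THP-1 cells pretreated 1 hr with compounds (up to 57.5 uM final), then stimulated with LPS (250 ng/mL final) plus ATP (1.25 mM final); secreted IL-1B measured by AlphaLISA after 16 hr, decreased signal indicating inhibition.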
* marks the source's active call; other numbers are inactive results; ? = inconclusive; · = no result shown; [ ] = remark or other dose. Most compounds without a hit are left out; they make up all but 19% or so of the library. Unless noted, calls come from the whole dose curve; as a rule, active = well fitted curve in the direction sought with a large enough effect; inconclusive = small, poorly fitted or top-dose-only effect, or another doubt; inactive = no such curve, though single readings can be large; an effect the other way counts as inactive or inconclusive. Unless noted, % is set by controls: 0 for no effect and ±100 for the full control effect.

SMILES | HT1080 IDH1KD tx | TDP1 cell noCPT | HT1080NT lethal | TDP1 cell CPT | IL1B secr inh
Cc1cccc(C)c1OCc1cc(=O)n2c3c(sc2n1)CCCC3 | · | ? | · | -29% | ·
CCOC(=O)C1(Cc2ccccc2)CCN(Cc2cccn2-c2nccs2)CC1 | -26% | ? | -16% | ? | ?
COc1cc(OC)c(C(=O)OC(C)C(=O)NCc2ccc3c(c2)OCO3)cc1OC (centres undefined) | -19% | ? | -29% | ? | 2
COc1ccc(NC(=O)Nc2ccccc2C(N)=O)cc1OC | -15% | -5% | 4% | 0% | 0
COc1ccc(CN(C)C[C@@H]2OCCCC[C@H](C)Oc3ccc(NC(=O)Cc4ccccc4)cc3C(=O)N([C@@H](C)CO)C[C@@H]2C)cc1 | -25% | 23µM* | -23% | 8% | -7
CSc1ccc(/C=C2\C=Cc3ccc([N+](=O)[O-])cc32)cc1 | · | 11µM* | · | ? | ·
O=C(Cc1ccc(F)cc1)NCCc1cnc[nH]1 | 1% | 23% | 7% | 0% | 12
CCOc1ccc(CCNC(=O)C(CC(C)C)N2Cc3ccccc3C2=O)cc1OCC (centres undefined) | · | 9.2µM* | · | 10µM* | ·
CC(C)CC(NC(=O)OCc1ccccc1)C(=O)NC(Cc1ccccc1)C(=O)CCl (centres undefined) | ? | 2.9µM* | ? | 4.6µM* | -100*
Cc1ccc(S(=O)(=O)NC(CC(C)C)C(=O)Nc2nccs2)cc1 (centres undefined) | -13% | ? | -4% | -4% | 4
CC(=O)c1cccc(NC(=O)c2ccc(NC(=O)CC3SC(N4CCCCC4)=NC3=O)cc2)c1 (centres undefined) | 19% | -18% | 9% | -4% | 12
CC1(C)CC(=O)C2=C(C1)NC(Nc1nc3ccccc3o1)=NC21CCCC1 | 12% | -26% | 11% | ? | 64
CC(=O)ON1C(C)(C)CC(OC(=O)c2ccccc2)CC1(C)C | -2% | -27% | 1% | 21µM* | 16
CCN(CC)C(=O)Cn1cc(SCC(=O)NC)c2ccccc21 | ? | 1% | 19% | 5% | -5
O=C(NCc1ccccc1F)c1cccc(NC(=O)N2CCSc3ncccc32)c1 | · | ? | · | 23µM* | ·
O=C1N(Cc2cccc(Cl)c2)C[C@@H]2C[C@@H](c3cccn3-c3nccs3)N3CCC[C@@]123 | ? | 16µM* | ? | ? | -82*
COc1ccc2nc3cc(Cl)ccc3c(C#N)c2c1 | 9% | 2% | 8% | 14% | 18
CNC(=S)N1CCN(c2nc(-c3ccc(Cl)cc3)cs2)CC1 | -13% | 21µM* | -12% | ? | -57*
Cc1ccc(NN2C(=O)C=C(c3ccccc3)C2=O)cc1 | 16µM* | 7.3µM* | 23µM* | 5.8µM* | -28
O=C(/C=C/c1ccc(F)cc1)NCCCn1ccnc1 | 1% | 15% | 2% | -4% | 33
Cc1ccc(C(=O)Nc2cccc(C(=O)OCc3cc(=O)n4c5c(sc4n3)CCCC5)c2)cc1 | · | 18µM* | · | ? | ·
CCc1ccc2nc(N(CCN(CC)CC)C(=O)c3ccco3)sc2c1 | · | ? | · | 21µM* | ·
CCCCOC(=O)C1=C(C)NC(=O)NC1c1cccc([N+](=O)[O-])c1 (centres undefined) | -8% | -21% | -1% | ? | -15
CCCn1c(SCc2nc(N)nc(N3CCCCC3)n2)nc2c1c(=O)n(C)c(=O)n2C | 2% | ? | 6% | ? | 36
Cc1ccccc1CNS(=O)(=O)c1c(C(=O)N2CCCC2)c(C)n(C)c1C | 14% | 18% | 6% | -6% | 19
SMILES | HT1080 IDH1KD tx | TDP1 cell noCPT | HT1080NT lethal | TDP1 cell CPT | IL1B secr inh
O=C(Nc1ccc2nn(-c3ccccc3)nc2c1)c1ccc2c(c1)OCCO2 | -30% | 7.3µM* | -25% | ? | -7
O=C(N/N=C/c1ccncc1)c1ccc(COc2cccc3cccnc23)cc1 | -26% | ? | -7% | ? | -15
O=C(O)c1ccccc1Nc1ccc([N+](=O)[O-])cc1 | ? | 2.9µM* | ? | -20% | 15
COc1ccc(CNCCc2ccc([N+](=O)[O-])cc2)c(OC)c1OC | -15% | 21µM* | -18% | 6.5µM* | -5
COc1ccc(NC(=O)c2sc3nc(C(F)(F)F)cc(C)c3c2N)cc1OC | · | -6% | · | 1% | ·
COc1ccc(CN2CC(=O)N(c3ccccc3OC)C2=S)cc1OC | -6% | -16% | 0% | -27% | 25
c1ccc2c(-c3ccc4nncn4c3)cncc2c1 | 30% | ? | 1% | ? | 14
O=C(O)CCC(=O)N1CCc2cc(S(=O)(=O)N3CC=C(c4ccccc4)CC3)ccc21 | -9% | ? | 15% | ? | 23
O=C(Nc1ccc(S(=O)(=O)N2CCOCC2)cc1)C1CC1 | 1% | -1% | 4% | -29% | 6
Cc1ccc(C(=O)CSc2nnc(CNc3ccc(C)cc3C)n2Cc2ccco2)cc1 | ? | ? | ? | 21µM* | -3
O=C1Nc2ccccc2CCC1Sc1nnc(-c2ccc(Cl)cc2)s1 (centres undefined) | 4% | 29µM* | ? | ? | -5
CCc1ccc(CNC(=O)CN2C(=O)c3cccnc3Oc3ccc(Cl)cc32)cc1 | · | 16µM* | · | ? | ·
O=C(Nc1ccc(Nc2ccccc2)cc1)c1ccc(Cl)cc1Cl | ? | ? | -13% | 15µM* | ?
CCC(CC)C(=O)Nc1cccc(-c2nc3ccccc3o2)c1 | 15%[9.24 µM] | 16µM* | ? | ? | -23
Cc1c(NC(=O)c2cc(=O)[nH]c3ccccc23)c(=O)n(-c2ccccc2)n1C | -1% | 24% | 0% | 1% | 19
CN1C2CCC1CC(NC(=O)c1cc(Cl)cc3[nH]cnc13)C2 (centres undefined) | 1% | -19% | -2% | -14% | -13
CC(=O)Nc1ccc2c(CSc3nnc(N)s3)cc(=O)oc2c1 | -3% | -25% | -4% | -8% | -11
Brc1cccc(CNCC2CCCO2)c1 (centres undefined) | -21% | -3% | -1% | 4% | -5
C[C@]12CC[C@@H]3c4ccc(O)cc4CC[C@H]3[C@@H]1C[C@@H](O)[C@@H]2O | -13% | -16% | 7% | ? | 15

Assay outcomes as filed in PubChem BioAssay.
